Laboratory results taken from PubChem BioAssay AID1347165 (National Center for Advancing Translational Sciences (NCATS), 2019).
About 5,700 (2.6%) of roughly 220,000 compounds were called active. About 18% were inconclusive and are not listed. The sample holds actives, similar compounds and a random draw of the others, so the mix is not that of the screen. Values without a mark were called inactive. The call rests on the fitted dose curve; in most records, active means well fitted inhibition curve with a large enough effect; inconclusive means small, poorly fitted or top-dose-only effect; inactive means no such curve, though single readings can be large or run the other way.

Biological target: Lysine-specific demethylase 5B (Homo sapiens) (UniProt Q9UGL1)
Assay: Primary screen for KDM5B Histone Demethylases FDH-coupled qHTS; further: nearly all actives have a fitted effect of over 70% in size; on activity change, negative = inhibition: 0% is about no effect
Conditions: FDH-coupled NADH fluorescence (FDH is formaldehyde dehydrogenase); series mostly up to 57.7 µM; activity change, negative = inhibition: at the top concentration
Summary of the method: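 Measured: NADH fluorescence change, 30 min, RT. System: KDM5BΔAP 200 nM final, H3K4me3 peptide, α-KG, Fe(II), ascorbate, NAD⁺ plus FDH, pH 7.5 HEPES. Compounds: titrated, 10 min pre-incubation with enzyme.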
Potency means the concentration at half of the fitted maximal effect.

Sequence of Lysine-specific demethylase 5B (Homo sapiens) (Q9UGL1 whole entry, looked up): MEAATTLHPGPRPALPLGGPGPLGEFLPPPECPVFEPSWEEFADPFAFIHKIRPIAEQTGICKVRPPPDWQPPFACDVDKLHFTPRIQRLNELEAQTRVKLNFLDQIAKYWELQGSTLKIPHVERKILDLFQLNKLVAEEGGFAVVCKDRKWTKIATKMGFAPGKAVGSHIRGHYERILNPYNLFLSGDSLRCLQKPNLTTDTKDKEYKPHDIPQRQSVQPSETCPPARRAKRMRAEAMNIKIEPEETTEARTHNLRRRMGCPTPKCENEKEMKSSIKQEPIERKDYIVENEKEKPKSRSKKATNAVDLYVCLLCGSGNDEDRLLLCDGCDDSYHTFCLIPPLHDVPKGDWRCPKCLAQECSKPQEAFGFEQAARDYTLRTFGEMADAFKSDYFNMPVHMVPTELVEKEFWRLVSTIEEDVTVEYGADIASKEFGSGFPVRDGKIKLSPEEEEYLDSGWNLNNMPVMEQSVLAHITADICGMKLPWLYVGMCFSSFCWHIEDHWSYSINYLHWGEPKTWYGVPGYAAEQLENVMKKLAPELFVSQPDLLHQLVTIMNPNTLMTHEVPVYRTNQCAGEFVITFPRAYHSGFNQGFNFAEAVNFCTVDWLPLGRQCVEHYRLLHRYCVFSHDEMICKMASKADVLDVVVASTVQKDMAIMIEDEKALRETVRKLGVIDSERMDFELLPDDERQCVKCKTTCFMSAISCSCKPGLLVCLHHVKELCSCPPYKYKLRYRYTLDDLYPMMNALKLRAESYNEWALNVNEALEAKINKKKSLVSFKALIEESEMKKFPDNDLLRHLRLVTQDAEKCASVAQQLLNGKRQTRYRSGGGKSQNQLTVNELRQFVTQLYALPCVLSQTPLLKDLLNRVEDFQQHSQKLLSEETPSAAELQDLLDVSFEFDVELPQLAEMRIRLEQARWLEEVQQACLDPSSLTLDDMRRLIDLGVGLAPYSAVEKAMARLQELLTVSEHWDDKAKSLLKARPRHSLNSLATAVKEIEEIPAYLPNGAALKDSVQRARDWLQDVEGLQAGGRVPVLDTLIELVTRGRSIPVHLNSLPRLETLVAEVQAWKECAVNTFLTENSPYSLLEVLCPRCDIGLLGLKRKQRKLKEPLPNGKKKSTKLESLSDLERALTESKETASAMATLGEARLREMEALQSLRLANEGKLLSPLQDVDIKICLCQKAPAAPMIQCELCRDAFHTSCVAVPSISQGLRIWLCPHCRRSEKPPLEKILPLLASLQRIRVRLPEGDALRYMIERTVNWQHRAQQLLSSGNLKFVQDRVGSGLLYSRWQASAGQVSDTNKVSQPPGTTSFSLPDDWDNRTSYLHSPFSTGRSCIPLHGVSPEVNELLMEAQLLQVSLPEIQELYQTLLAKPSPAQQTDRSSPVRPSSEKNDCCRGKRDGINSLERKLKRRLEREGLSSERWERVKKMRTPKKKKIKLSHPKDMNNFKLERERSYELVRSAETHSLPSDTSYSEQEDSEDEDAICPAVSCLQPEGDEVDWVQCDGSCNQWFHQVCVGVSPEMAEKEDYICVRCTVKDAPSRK

Row | Compound | activity change, negative = inhibition | Potency
1 | Cc1ccc(CNC(=O)c2nn(C)c(=O)c3ccccc23)cc1 | -8.52% | 
2 | COc1ccc2nc(NC(=O)Nc3ccc(C)cc3)sc2c1 | 6.82% | 
3 | CC(C)NC(=O)Cc1cccs1 | 18% | 
4 | COc1ccccc1N1CCN(C(=O)c2ccccc2-c2ncc[nH]2)CC1=O | 10.5% | 
5 | CCCn1c(=O)n(CC(=O)Nc2ccc(C)c(F)c2)c(=O)c2c1nc(C)n2CCOC | -4.01% | 
6 | O=C1Cc2c(-c3ccc(F)cc3F)n[nH]c2CN1Cc1ccccc1F | 7.91% [at 86.2 µM] | 
7 | Cc1ccc2c(c1)-c1c(cnn1CC(=O)N(C)c1ccccc1Cl)CO2 | -4.49% | 
8 | CCc1cccc(CC)c1NC(=O)C(C)Sc1ccc(C)cc1 (stereo unspecified) | 12.7% | 
9 | COC(=O)CNC(=O)CNC(=O)c1nn(-c2ccc(OC)cc2)c(=O)c2ccccc12 | -5.61% | 
10 | Cc1ccccc1C(=O)NCc1c[nH]c2ncccc12 | -7.61% [at 86.2 µM] | 
11 | N#Cc1ccc(CCC(=O)Nc2ccc3ccccc3n2)cc1 | -9.01% | 
12 | Cn1c(CN2CCOCC2)nnc1C1CCN(c2ncccc2C#N)CC1 |  | 31.6 µM (active)
13 | O=[S+]([O-])(Nc1cccnc1)c1ccc2c(c1)OCCN(Cc1ccc(F)cc1)C2 | 4.51% [at 86.2 µM] | 
14 | Cc1cnc(C(=O)N(C)Cc2ccc(Cl)s2)cn1 | 6.09% | 
15 | Cc1ccc(-c2nc(C3CC(=O)N(c4ccc(Cl)cc4)C3)no2)cc1C (stereo unspecified) | -7.68% | 
16 | Fc1ccc(Cc2nc3nccc(-c4cc5ccccc5o4)n3n2)cc1 | -345% | 
17 | COc1ccc(CN2CCc3ncc(C(=O)NCCOc4ccccc4)n3CC2)cn1 | 8.49% [at 86.2 µM] | 
18 | O=C(Nc1cccc(C(F)(F)F)c1)O[C@@H]1CO[C@H]2[C@@H]1OC[C@@H]2Nc1nccc(-c2ccc3c(c2)OCO3)n1 |  | 31.6 µM (active)
19 | O=C(N[C@@H]1CCOC[C@H]1Oc1ccccn1)c1cc(C2CC2)no1 | 30.4% | 
20 | CCOCC(=O)Nc1nn(-c2cccc(F)c2)c2cccc(N3CCOC3=O)c12 |  | 28.2 µM (active)
21 | O=C(c1cccnc1)N1CCN(c2cc(-c3ccccc3)[nH]n2)CC1 | 11.3% | 
22 | CCC(=O)Nc1cc(C(=O)NCc2ccc(N3CCOCC3)cc2)c2ccc(C)nc2c1 |  | 14.1 µM (active)

Row | Compound | activity change, negative = inhibition | Potency
23 | CCN(CC)c1nc2ccccc2nc1C(=O)Nc1ccccc1C | -17.6% | 
24 | CCCCc1nc(SCC(=O)Nc2nnc(C(C)C)s2)n[nH]1 | -21.5% | 
25 | CCOc1ccccc1C(=O)N[C@@H]1CN(c2ncccn2)C[C@H]1CO |  | 22.4 µM (active)
26 | CC(NC(=O)CNC(=O)c1ccc(N2CCCC2=O)cc1)c1ccccc1Br (stereo unspecified) | -11.8% | 
27 | O=C(NCc1ccc(Cl)nc1)c1cn2c(n1)CN(C(=O)c1cccnc1)CC2 | -15.4% [at 115 µM] | 
28 | Cn1ncc(Br)c1C(=O)NC1CCCC1 | 2.23% | 
29 | Oc1ccc(-c2nc(-c3ccccc3F)cs2)cc1 | -17.7% | 
30 | CC(c1nc(-c2cccs2)no1)N(C)Cc1ccc(F)cc1F (stereo unspecified) | 12.1% | 
31 | CCOc1ccc(CC(=O)NC2CCN(c3cc(-c4ccc(F)cc4)[nH]n3)CC2)cc1OCC | 13.2% | 
32 | C/C=C/c1ccc(OCC(=O)N2CCN(S(=O)(=O)c3ccccc3)CC2)c(OC)c1 | -5.54% | 
33 | Cc1ccc(S(=O)(=O)N(C)Cc2ccccc2C(F)(F)F)cc1 | 3.72% [at 86.2 µM] | 
34 | O=C(NC1CC1)C1CCCN(c2nc3ncccc3o2)C1 (stereo unspecified) |  | 35.5 µM (active)
35 | C=CCn1c(SCc2coc(-c3cccc(Cl)c3)n2)nnc1C1CCS(=O)(=O)C1 (stereo unspecified) | -12.8% | 
36 | O=C(NCc1cccnc1)c1cnc2ccccc2n1 | -14.4% | 
37 | O=C(Nc1cccc(S(=O)(=O)N2CCCC2)c1)c1cccc2cccnc12 | -3.61% | 
38 | C#Cc1cccc(NS(=O)(=O)c2ccc(OC)c3ncccc23)c1 | -10.4% | 
39 | CC(=O)N1CCC(Cc2ccc(C(=O)NC3CC3)cc2)CC1 | 4.77% | 
40 | Cc1cc(C(=O)NCCc2ccc(Cl)cc2)n(-c2ccccc2)n1 | 21.8% | 
41 | CN(C)C[C@@H]1CN(c2ncccn2)C[C@H]1NC(=O)c1cc(Cl)ccc1F |  | 31.6 µM (active)
42 | CCN1CCN(C(=O)Cn2nc(C)c3sc(-c4ccccc4)nc3c2=O)CC1 |  | 22.4 µM (active)
43 | Cc1nc2ncccn2c1C(=O)N[C@@H]1CCOC[C@H]1Oc1ccccn1 |  | 31.6 µM (active)
44 | Fc1ccc2oc([C@H]3CCN(C4CCOCC4)C3)nc2c1 |  | 44.7 µM (active)

Row | Compound | activity change, negative = inhibition | Potency
45 | CCc1c(C(=O)Nc2ccc3nc(C)sc3c2)cnn1-c1ccc(OC)nn1 | -12.8% | 
46 | COc1ccccc1-c1ccc(C(=O)O)cc1 |  | 112 µM (active)
47 | Cn1ccc(Nc2cc3c(cn2)CN(CCc2ccccc2)CCN3)n1 | -22.9% [at 86.2 µM] | 
48 | COc1ccc2cc(C(=O)NCC3CCCO3)[nH]c2c1 (stereo unspecified) | -50.3% | 
49 | Cc1ccc(NC(=O)Nc2ccc3nc(N4CCOCC4)cc(C)c3c2)cc1 | -9.19% | 
50 | CNC(=O)c1cccc(-c2cnc3[nH]cc(CC(=O)NCc4cccc(F)c4)c3c2)c1 | -2.5% [at 86.2 µM] | 
51 | O=C(O)c1cccc(NC(NC(=O)c2cccs2)C(=O)c2ccccc2)c1 (stereo unspecified) | 4.76% | 
52 | CCN(CCCNC(=O)c1nn(-c2ccc(OC)cc2)c(=O)c2ccccc12)Cc1ccccc1 | -6.9% | 
53 | CCC(=O)Nc1ccc2nnc(-c3ccc(C(=O)Nc4ccc(OC)cc4)cc3)n2c1 |  | 25.1 µM (active)
54 | CCOC(=O)COn1c(=O)c(-c2ccc(OCC)cc2)[n+]([O-])c2ccccc21 | -7.54% | 
55 | CCNC(=O)c1noc(-c2ccc[nH]c2=O)n1 | -6640% | 
56 | COc1ccc(Nc2cnc3ccc(-c4ccc(OC)nc4)nn23)cc1 | -21.5% [at 86.2 µM] | 
57 | O=C(O)CC1C(=O)NCCN1Cc1ccc(Cl)c(F)c1 (stereo unspecified) | -18.6% | 
58 | CNC(=O)C(C)(C)N1CCC[C@H]1C(=O)N(C)Cc1ccccc1 | 10.2% [at 86.2 µM] | 
59 | Cc1cc(Nc2ccccc2)n2nc(Cc3ccc(Cl)cc3)nc2n1 | 19.8% | 
60 | Cc1ccc(C(=O)c2ccccc2C(=O)OCc2c(Cl)cccc2Cl)cc1 | -9.31% | 
61 | O=C1CCC(C(=O)NCc2ccc(-c3cnc4c(Oc5ccccc5)nccn34)cc2)N1 (stereo unspecified) |  | 35.5 µM (active)
62 | O=C(CN1CCN(C(=O)c2ccc3ccccc3n2)CC1)NC1CC1 | -9.84% | 
63 | C=CCN(C)C(=O)C[C@@H]1c2nc(NC(=O)c3ccc(C(C)(C)C)cc3)sc2C[C@@H]2[C@](C)(CO)[C@H](O)CC[C@]21C |  | 31.6 µM (active)
64 | O=C(NCc1nnc2ccccn12)C1NCCc2[nH]cnc21 (stereo unspecified) | 0.217% | 
65 | Cc1nnc(-c2cc(-c3ccccc3)ccn2)n1CCc1ccccc1 | 8.26% [at 86.2 µM] | 
66 | COc1ccc(-c2noc(-c3cccn3CC(=O)Nc3cc(Cl)ccc3OC)n2)cc1F | 27.2% | 
